Records with an inconclusive call do not appear. A call without a number means that no potency is given here. The source made the active and inactive calls. Calls follow the shape of the dose curve; as a rule, active = well fitted cell-killing curve with a large enough effect; inconclusive = small, poorly fitted or top-dose-only effect, or effect the other way; inactive = no such curve, though single readings can be large or run the other way.
Potency is read from the fitted curve at half-maximal effect.

The test is described as follows: Quantitative High-Throughput drug screen in 47 multiple myeloma cell lines against the NCATS MIPE library collection: OCIMY1_PLB cell viability assay (AID 1918979). Also: nearly all actives have a fitted effect of over 35% in size. The settings on record: OCI-MY1 myeloma viability, CellTiter-Glo ATP, 48 h; series mostly up to 45.8 µM. The source says:
PI: Beverly A. Mock Ph.D.
Laboratory of Cancer Biology and Genetics,
Center for Cancer Research, National Cancer Institute,
National Institute of Health, Bethesda, Maryland
Drug resistance and disease progression are common in multiple myeloma (MM) patients, underscoring the need for new therapeutic combinations. […] We hypothesized that effective combinations would reduce MYC expression and enhance p16 activity. […] These preclinical data identify potentially useful drug combinations for evaluation in drug-resistant MM and reveal potential mechanisms of combined drug sensitivity.
Described herein is the primary MIPE qHTS used to cherrypick compounds. Validated compounds were then further tested for potential synergistic activiy.
[1] Peat TJ, Gaikwad SM, Dubois W, Gyabaah-Kessie N, Zhang S, Gorjifard S, Phyo Z, Andres M, Hughitt VK, Simpson RM, Miller MA, Girvin AT, Taylor A, Williams D, D'Antonio N, Zhang Y, Rajagopalan A, Flietner E, Wilson K, Zhang X, Shinn P, Klumpp-Thomas C, McKnight C, Itkin Z, Chen L, Kazandijian D, Zhang J, Michalowski AM, Simmons JK, Keats J, Thomas CJ, Mock BA. Drug combinations identified by high-throughput screening promote cell cycle transition and upregulate Smad pathways in myeloma. Cancer Lett. 2023 Aug 1;568:216284. doi: 10.1016/j.canlet.2023.216284. Epub 2023 Jun 24. PMID: 37356470; PMCID: PMC10408729.
SEQUENCE No. (e.g., 1, 2, 3, etc.); […] (e.g., Cells, Incubation, Reagent, etc.); VALUE and DESCRIPTION.
1; Cells; 5 uL; white, solid bottom 1536-well Greiner assay plate.
2; Compounds; 23 nL; Kalypsis pin tool (Wako USA) equipped with a 1536-well pin head to transfer to the assay plates.
3; Incubation; 48 hours; 37C incubation.
4; Reagent;5uL; CellTiter Glo (Promega).
5; Detector; 425V; Luminescence; Viewlux PerkinElmer.
NOTES (numbers refer to Sequence numbers above)
1. The cell-based screening methods employed in this study were like those previously published. Briefly, the corresponding myeloma cell lines were screened in 1,536-well plates with 500 cells, 5-uL per well for inhibition of cell viability (assessed by measuring ATP levels with CellTiterGlo).
2. NCATS MIPE 4.0 library of approved and investigational drugs were added using the Kalypsis pin tool. Wells treated with DMSO only for 100% viability and media only for 0% viability were used as controls.
3. The assay plates were covered and incubated for 48 hours in a 37C, 5% CO2 incubator with controlled humidity.
4. After 48 hours, CellTilter-GloTM luminescent substrate mix (Promega) reagent was added to the assay plate and plates we incubated for 5 min at room temperature.
5. Signal was measured as median relative luminescence units on a ViewLux (PerkinElmer) multiplate reader.
[1] Heske CM, Davis MI, Baumgart JT, Wilson K, Gormally MV, Chen L, Zhang X, Ceribelli M, Duveau DY, Guha R, Ferrer M, Arnaldez FI, Ji J, Tran HL, Zhang Y, Mendoza A, Helman LJ, Thomas CJ. Matrix Screen Identifies Synergistic Combination of PARP Inhibitors and Nicotinamide Phosphoribosyltransferase (NAMPT) Inhibitors in Ewing Sarcoma. Clin Cancer Res. 2017 Dec 1;23(23):7301-7311. doi: 10.1158/1078-0432.CCR-17-1121. Epub 2017 Sep 12. PMID: 28899971; PMCID: PMC6636827.
(Cellular ATP, detected with luciferase, serves as a proxy for viable cell number.)
As to `C[C@@H]1CC[C@@]2(OC1)OC1CC3C4CC=C5CC(O)CCC5(C)C4CCC3(C)C1[C@@H]2C` (stereo not given in full), the Potency result is “inactive”.

Turning to `C[C@@]12C(=O)OC(=O)[C@@]1(C)C1CCC2O1`, the Potency was 5.26 µM (active).

With `C[N+](C)([O-])CCNc1ccc(NCC[N+](C)(C)[O-])c2c1C(=O)c1c(O)ccc(O)c1C2=O`, the Potency result is “inactive”.

Turning to `C=C1C(=CC=C2CCC[C@]3(C)[C@@H]([C@H](C)CCCC(C)(C)O)CC[C@@H]23)C[C@@H](O)C[C@@H]1O`, the Potency result was “inactive”.

`NC(=O)c1cccc(-c2cccc(OC(=O)NC3CCCCC3)c2)c1`: the Potency entry is “inactive”.

`Cc1ncc(-c2ccnc(Nc3ccc(S(C)(=O)=O)cc3)n2)n1C(C)C`: the Potency was 6.62 µM (active).

As to `Nc1ccc(C(=O)Nc2cccc(-c3nc(N4CCOCC4)c4oc5ncccc5c4n3)c2)cn1`, the Potency is 16.6 µM (active).

For `C[C@@H](Oc1ccc2[nH]nc(C=Cc3cnn(CCO)c3)c2c1)c1c(Cl)cncc1Cl`, the Potency is 11.8 µM (active).

Consider `c1coc(CNc2ncnc3nc[nH]c23)c1`, for which the Potency result was “inactive”.

As to `COc1cc(C)c(Sc2cnc(NC(=O)c3ccc(CNC(C)C(C)(C)C)cc3)s2)cc1C(=O)N1CCN(C(C)=O)CC1` (stereo not given), the Potency is 14.8 µM (active).

`CC(C)OC(=O)[C@H](C)N[P@](=O)(OC[C@H]1O[C@@H](n2ccc(=O)[nH]c2=O)[C@](C)(F)[C@H]1O)Oc1ccccc1`: the Potency result was “inactive”.

For `COc1cc([C@@H]2c3cc4c(cc3[C@@H](O[C@@H]3O[C@@H]5CO[C@@H](c6cccs6)O[C@@H]5[C@H](O)[C@@H]3O)[C@H]3COC(=O)[C@H]23)OCO4)cc(OC)c1O`, the Potency was 8.33 µM (active).

`Nc1nc(=O)n([C@H]2CSC(CO)O2)cc1F` (stereo not given in full): the Potency result is “inactive”.

With `CC(C=CC(=O)NO)=C[C@@H](C)C(=O)c1ccc(N(C)C)cc1`, the Potency is 0.372 µM (active).

In the case of `CC(=O)O[C@@]12CO[C@H]1C[C@H](O)[C@@]1(C)C(=O)[C@H](O)C3=C(C)[C@@H](OC(=O)C(O)[C@@H](NC(=O)OC(C)(C)C)c4ccccc4)C[C@@](O)([C@@H](OC(=O)c4ccccc4)[C@@H]21)C3(C)C` (stereo not given in full), the Potency result was “inactive”.

On to `CC(=O)NCC(=O)N1[C@H]2CC[C@H]1c1cc(Nc3ncc(C(F)(F)F)c(NC4CCC4)n3)ccc12`, for which the Potency is 14.8 µM (active).

Regarding `Nc1cccc2c1C(=O)N(C1CCC(=O)NC1=O)C2=O` (stereo not given), the Potency entry is “inactive”.

For `COc1cc(OC)cc(-c2ccc3ncc4ccc(=O)n(-c5ccc(N6CCNCC6)c(C(F)(F)F)c5)c4c3c2)c1`, the Potency is 14.8 µM (active).

With `CC[C@]12C=CCN3CC[C@@]4(c5cc([C@@]6(C(=O)OC)C[C@H]7C[C@@H](C(C)(F)F)CN(Cc8c6[nH]c6ccccc86)C7)c(OC)cc5N(C)[C@H]4[C@@](O)(C(=O)OC)[C@H]1OC(C)=O)[C@@H]32`, the Potency is 0.0469 µM (active).

With `CC(=O)[C@]1(O)Cc2c(O)c3c(c(O)c2[C@@H](O[C@H]2C[C@H](N)[C@@H](O)[C@H](C)O2)C1)C(=O)c1ccccc1C3=O`, the Potency was 0.743 µM (active).

With `Nc1nc(=O)n([C@H]2C[C@H](O)[C@@H](CO)O2)cc1F`, the Potency result is “inactive”.

Turning to `CCC[C@H]1C[C@H](C(=O)N[C@@H]([C@@H]2O[C@@H](SC)[C@@H](O)[C@@H](O)[C@@H]2O)[C@H](C)Cl)N(C)C1`, the Potency result was “inactive”.

Take `C=CC(=O)Nc1ccc2ncnc(Nc3ccc(OCc4cccc(F)c4)c(Cl)c3)c2c1`: the Potency was 14.8 µM (active).

Consider `CC(C)(O)[C@H]1CC[C@@](C)([C@H]2[C@@H](O)C[C@@]3(C)[C@@H]4C[C@H](O[C@@H]5O[C@H](CO)[C@@H](O)[C@H](O)[C@@H]5O)[C@H]5C(C)(C)[C@@H](O[C@@H]6OC[C@@H](O)[C@H](O)[C@@H]6O)CC[C@@]56C[C@@]46CC[C@]23C)O1`, for which the Potency result is “inactive”.

On to `COc1ccnc2[nH]cc(C(=O)C(=O)N3CCN(C(=O)c4ccccc4)C[C@@H]3C)c12`, for which the Potency entry was “inactive”.

As to `CON=C(C(=O)N[C@@H]1C(=O)N2C(C(=O)O)=C(CSC(=O)c3ccco3)CS[C@H]12)c1csc(N)n1`, the Potency result is “inactive”.

As for `CC(=CC(=O)Nc1ccccc1C(=O)O)c1ccc2ccccc2c1`, the Potency entry is “inactive”.

`N=c1ccn2c(n1)O[C@H]1[C@@H](O)[C@@H](CO)O[C@H]12`: the Potency entry was “inactive”.

`CCCCCCCCCCCCc1ccc(S(=O)(=O)Nc2nncs2)cc1`: the Potency entry is “inactive”.

Consider `COC(=O)[C@H](CCCN=C(N)N)NS(=O)(=O)c1ccc(C)cc1`, for which the Potency result is “inactive”.

`CCCCCCCCCCCC(CC1OC(=O)C1CCCCCC)OC(=O)C(CC(C)C)NC=O` (stereo not given): the Potency result is “inactive”.

As to `Nc1ncn([C@@H]2O[C@H](CO)[C@@H](O)[C@@H]2O)c(=O)n1`, the Potency is 14.8 µM (active).

Consider `NC(=O)c1ncn([C@@H]2O[C@H](CO)[C@@H](O)[C@@H]2O)c1N`, for which the Potency result was “inactive”.

As for `CC(C(C)N1CC(=O)NC(=O)C1)N1CC(=O)NC(=O)C1` (stereo not given), the Potency result is “inactive”.

For `COc1ccc(C(C)=O)c(O)c1`, the Potency entry was “inactive”.

As for `CC[C@H](CC[C@@H](C)[C@H]1CC[C@H]2[C@@H]3CC=C4C[C@@H](O)CC[C@]4(C)[C@@H]3CC[C@]12C)C(C)C`, the Potency entry is “inactive”.

As for `CO[C@@H]1[C@@H](O)[C@H](O)[C@@H](n2c3c(Cl)cccc3c3c4c(c5c6cccc(Cl)c6[nH]c5c32)C(=O)NC4=O)O[C@@H]1CO`, the Potency is 2.35 µM (active).

Take `CC(C)C[C@H](NC(=O)[C@@H](NC(=O)c1cccc(-c2ccccc2)n1)[C@@H](C)O)B(O)O`: the Potency is 0.0166 µM (active).

As to `CN(C)CCN1C(=O)c2cccc3cc(N)cc(c23)C1=O`, the Potency is 23.5 µM (active).

As for `C=CC[C@@H]1C=C(C)C[C@H](C)C[C@H](OC)[C@H]2O[C@@](O)(C(=O)C(=O)N3CCCC[C@H]3C(=O)O[C@H](C(C)=C[C@@H]3CC[C@H](O)[C@H](OC)C3)[C@@H](C)[C@@H](O)CC1=O)[C@@H](C)C[C@@H]2OC`, the Potency is 2.64 µM (active).
